Measured values reported in PubChem BioAssay (EPA / NIEHS).
A structure can be active in one record and inactive in another. Active and inactive are the calls of the source. The calls were made as follows: active = hit-call score of the fitted dose curve at least 0.9, where 1 is the maximum; inactive = score below 0.9.

Columns and labels:
[1] = BSK_3C_SRB: Viability Assessment in the BioMAP Diversity Plus: 3C Assay (AID 2283023); details: primary human endothelial cells (HUVEC);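 also: fitted both ways against DMSO so a hit may be signal rise or drop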
Outline: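 Human umbilical vein endothelial cells in the 3C system, treated 24 h. Total protein measured by 0.1% sulforhodamine B staining after 10% TCA fixation, read at 560 nm; bidirectional fit versus DMSO.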

[2] = read-out: Matrix Metallopeptidase 1 (MMP1), MMP1 (gene 4312); assay: BSK_BE3C_MMP1: BioMAP Diversity Plus: BE3C Assay for Matrix Metallopeptidase 1 (MMP1) Biomarker Activity (AID 2283024); details: primary human bronchial epithelial cells; actives raise or lower the signal
Outline: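 MMP1 signal, measured by ELISA after a 24 h chemical exposure of human primary bronchial epithelial cells, is analysed with bidirectional fitting using DMSO as negative control.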

[3] = BSK_3C_Vis: BioMAP Diversity Plus: 3C Assay for Morphology Visualization (AID 2283025); details: primary human endothelial cells (HUVEC);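 also: fitted both ways so gain or loss versus DMSO counts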
Outline: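 Morphology read by light microscopy serves as a background control for the multiplexed 3C assay in human umbilical vein endothelial cells, taken 24 h after dosing, with DMSO as the negative control and bidirectional curve fitting.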

[4] = read-out: Pselectin, SELP (gene 6403); assay: BSK_4H_Pselectin: BioMAP Diversity Plus: 4H Assay for Pselectin Biomarker Activity (AID 2283026); details: primary human endothelial cells (HUVEC); actives raise or lower the signal
Outline: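 Endothelial primary cells (human umbilical vein) are dosed, incubated 24 h, and assayed for surface P-selectin by ELISA; responses in either direction are fitted relative to the DMSO negative control.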

[5] = BSK_4H_SRB: Viability Assessment in the BioMAP Diversity Plus: 4H Assay (AID 2283027); details: primary human endothelial cells (HUVEC);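 also: cells exposed to compound for 24 h before staining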;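 as to AC50: curves fitted both ways versus DMSO so AC50 may be loss or gain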
Outline: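 Cytotoxicity readout: sulforhodamine B (0.1%) staining of total protein after 10% TCA fixation, measured at 560 nm in human umbilical vein endothelium at 24 h. DMSO set the baseline; fitting was bidirectional.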

[6] = BSK_BE3C_SRB: Viability Assessment in the BioMAP Diversity Plus: BE3C Assay (AID 2283028); details: primary human bronchial epithelial cells;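 as to AC50: fitted both ways so AC50 may mark signal gain or loss versus DMSO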
Outline: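 Human bronchial epithelial primary cells in confluent culture, 24 h after chemical dosing; total protein by 0.1% SRB staining after 10% TCA fixation, read at 560 nm. Bidirectional fitting versus DMSO baseline.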

[7] = read-out: Urokinase-type plasminogen activator receptor (uPAR), PLAUR (gene 5329); assay: BSK_4H_uPAR: BioMAP Diversity Plus: 4H Assay for Urokinase-type plasminogen activator receptor (uPAR) Biomarker Activity (AID 2283030); details: primary human endothelial cells (HUVEC); actives raise or lower the signal
Outline: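 Human umbilical vein endothelial cells in the 4H system, 24 h after chemical dosing. Cell-surface uPAR measured by ELISA, fitted in both directions versus DMSO; cytotoxicity checked by SRB total protein in parallel cultures.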

[8] = read-out: Vascular endothelial growth factor receptor 2 (Homo sapiens) (UniProt P35968); assay: BSK_4H_VEGFRII: BioMAP Diversity Plus: 4H Assay for Vascular endothelial growth factor receptor 2 (VEGFR2) Biomarker Activity (AID 2283031); details: primary human endothelial cells (HUVEC); actives raise or lower the signal;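 as to AC50: cell-surface VEGFR2 protein level quantified by ELISA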
Outline: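 Primary human umbilical vein endothelial cells (4H system), 24 h exposure; cell-surface VEGFR2 measured by ELISA. Bidirectional fitting versus DMSO; cytotoxicity checked in parallel by SRB total-protein staining.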

[9] = read-out: Human Leukocyte Antigen - DR isotype (HLADR), HLA-DRA (gene 3122); assay: BSK_BE3C_HLADR: BioMAP Diversity Plus: BE3C Assay for Human Leukocyte Antigen - DR isotype (HLADR) Biomarker Activity (AID 2283032); details: primary human bronchial epithelial cells; actives raise or lower the signal
Outline: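 Chemicals are dosed onto BE3C bronchial epithelial cultures of human origin and left 24 h. HLA-DR is then measured by ELISA, and the endpoint is fitted in both directions using DMSO as the activity baseline.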

[10] = read-out: Thrombomodulin, THBD (gene 7056); assay: BSK_3C_Thrombomodulin: BioMAP Diversity Plus: 3C Assay for Thrombomodulin Biomarker Activity (AID 2283029); details: primary human endothelial cells (HUVEC); actives raise or lower the signal
Outline: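 Endothelial cells from umbilical vein are dosed with test chemical and incubated 24 h. Thrombomodulin is then quantified by ELISA, with DMSO serving as negative control and activity baseline.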

Measured: AC50

CCN(CC)C(=S)SSC(=S)N(CC)CC
active: [1] 27.8 µM | [2] 25.5 µM | [3] 39.8 µM | [4] 20 µM | [5] 31.7 µM | [6] 34.6 µM | [7] 26.4 µM | [8] 26.8 µM | [9] 8.96 µM

CCCCC(CC)C(=O)OCCOCCOCCOC(=O)C(CC)CCCC (stereo unspecified)
inactive: all assays above

OCc1c[nH]c2ccccc12
active: [1] 11.5 µM | [2] 0.297 µM | [3] 37.5 µM | [9] 3.97 µM
inactive: all other assays above

Cn1c(=O)c2[nH]cnc2n(C)c1=O
inactive: all assays above

Cc1ccc(S(=O)(=O)NC(=O)NN2CCCCCC2)cc1
not listed: [10]
inactive: all other assays above

C=CCc1cc(S(=O)(=O)c2ccc(O)c(CC=C)c2)ccc1O
active: [1] 23.8 µM | [2] 30.5 µM | [3] 37.5 µM | [4] 33.8 µM | [5] 20 µM | [6] 15.8 µM | [7] 13.9 µM | [8] 20 µM | [9] 8.38 µM

O=c1[nH]cnc2c1ncn2[C@H]1CC[C@@H](CO)O1
not listed: [6]
inactive: all other assays above

O=S(=O)(O)CCC(F)(F)C(F)(F)C(F)(F)C(F)(F)C(F)(F)C(F)(F)F
active: [2] 45.5 µM
inactive: [1] | [2] | [5] | [6] | [7] | [8] | [9]

NC(=O)N(O)[C@@H]1COc2cc(OCc3ccccc3)ccc21
inactive: all assays above

O=C(NO)C1(NS(=O)(=O)c2ccc(Oc3ccc(F)cc3)cc2)CCOCC1
inactive: all assays above

O=C(O)c1cccc(C[C@@H]2COc3ccc(OCc4nc5cc(F)ccc5s4)cc3[C@@H]2O)c1
not listed: [6]
inactive: all other assays above

OC(Cn1cncn1)(Cn1cncn1)c1ccc(F)cc1F
not listed: [10]
inactive: all other assays above

S=P(N1CC1)(N1CC1)N1CC1
not listed: [6]
inactive: all other assays above

Cc1ncc([C@@H](CCCCCCc2ccc3c(n2)NCCC3)CC(=O)O)cn1
active: [7] 3.97 µM
not listed: [6]
inactive: all other assays above

CCCCCCCC1CCC(=O)O1 (stereo unspecified)
inactive: all assays above

CCCCCCCC/C=C\CCCCCCCC(=O)OC[C@@H](O)[C@H]1OC[C@H](O)[C@H]1O
inactive: all assays above

CCCCCCCCCCCCCCCCOS(=O)(=O)O
active: [6] 16.6 µM | [9] 15.1 µM
inactive: all other assays above

Cc1cccc(O)c1C
inactive: all assays above

Nc1ccn([C@@H]2O[C@H](CO)[C@@H](O)[C@@H]2O)c(=O)n1
active: [1] 7.44 µM | [3] 39 µM | [7] 4.93 µM
inactive: all other assays above

O=S(=O)(O)c1ccc(N=Nc2c(O)ccc3cc(S(=O)(=O)O)ccc23)cc1
not listed: [6]
inactive: all other assays above

COS(C)(=O)=O
inactive: all assays above

CCOC(N)=O
not listed: [10]
inactive: all other assays above

CCOc1ccc2[nH]cc(C(=O)NCc3ccccc3)c(=O)c2n1
not listed: [6]
inactive: all other assays above

CCCCCCCCCC
not listed: [10]
inactive: all other assays above

OCCNCCO
not listed: [6]
inactive: all other assays above

CC[C@H](C)C(=O)O[C@H]1C[C@H](O)C=C2C=C[C@H](C)[C@H](CC[C@@H](O)C[C@@H](O)CC(=O)O)[C@H]21
inactive: all assays above

COc1cc2c(c(OC)c1OC)-c1ccc(OC)c(=O)cc1[C@@H](NC(C)=O)CC2
inactive: [2] | [6] | [8]
active: [1] 0.148 µM | [3] 0.488 µM | [4] 0.293 µM | [5] 0.148 µM | [7] 0.148 µM | [9] 0.47 µM

CCCC(CCC)C(=O)O
not listed: [4]
inactive: all other assays above

c1ccc2c(c1)-c1cccc3c1c-2cc1ccccc13
active: [2] 0.661 µM
not listed: [4]
inactive: all other assays above

CCn1nc(C)c2c1C(=O)NCC(c1ccc(O)cc1)=N2
not listed: [4]
inactive: all other assays above

CCCCCCCCN(C)C
not listed: [6] | [10]
inactive: all other assays above

Cc1nc(-c2ccccn2)ncc1C(=O)Nn1cc(C)c2cc(F)ccc21
active: [1] 20 µM
not listed: [6]
inactive: all other assays above

CCCCCCCCCCCCCCO
inactive: [2] | [9]
active: [1] 31.3 µM | [3] 37.5 µM | [4] 33.1 µM | [5] 34 µM | [7] 32.6 µM | [8] 32.6 µM

C[C@]12C=CC(=O)C=C1CC[C@H]1[C@@H]3C[C@@H](O)[C@](O)(C(=O)CO)[C@@]3(C)C[C@H](O)[C@@]12F
not listed: [6] | [10]
inactive: all other assays above

CC1(C)C(=O)N(Cl)C(=O)N1Cl
not listed: [6] | [10]
inactive: all other assays above

Cn1cc[nH]c1=S
not listed: [6] | [10]
inactive: all other assays above

O=C1CN(N=Cc2ccc([N+](=O)[O-])o2)C(=O)N1
not listed: [6] | [10]
inactive: all other assays above

O=C(O)[C@H](O)[C@@H](O)C(=O)O
not listed: [6] | [10]
inactive: all other assays above
